Cycloheximide cs – Cycloheximide Counterscreen for Small Molecule Inhibitors of Shiga Toxin; cell reporter, cycloheximide protein synthesis inhibition counterscreen; max response, %; hit rate 12% among 300,000; AID 2314, 2010; in the data active = max response mostly above about 13%, no sharp cut-off; inactive = mostly below about 14%; also: read at 38.3 µM for the half of the compounds with a filed dose
NS1 inh – qHTS Assay for Inhibitors of Influenza NS1 Protein Function. AID 2326, 2010. Potency, µM (series often up to 46.1 µM). hit rate 0.4% among 270,000; calls by dose curve; also: actives are rising curves; nearly all actives have a fitted effect of over 50% in size
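Growth recovery, yeast-based: influenza A NS1 expressed in S. cerevisiae causes slow growth, and suppressors are detected by OD600. The parent strain without NS1 is used as positive control.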
SARS PLP yeast – qHTS of Yeast-based Assay for SARS-CoV PLP. S. cerevisiae expressing SARS-CoV PLpro, growth rescue. Potency, µM (titrated, usually from 32.9 µM), most hits filed as activators. hit rate 0.19% among 330,000; calls by dose curve; also: nearly all actives have a fitted effect of over 55% in size
Shiga inhibitor – A qHTS for Small Molecule Inhibitors of Shiga Toxin; hit rate 9.2% among 290,000; inhibition, % at 38.7 µM; AID 2315, 2010; Vero cells, Shiga toxin protein synthesis inhibition reporter; in the data active = inhibition mostly above about 28%, no sharp cut-off; inactive = mostly below about 43%
Pf growth 96h – Primary qHTS for delayed death inhibitors of the malarial parasite plastid, 96 hour incubation. hit rate 6.9% among 320,000. Potency, µM (top dose mostly 28.7 µM), actives largely listed as inhibitors. P. falciparum luciferase reporter growth, 96 h. AID 504834, 2011
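P. falciparum expressing integrated firefly luciferase, in erythrocytes at 2% hematocrit, 0.05% parasitemia, incubated with compounds 96 h at 37 C, 5% CO2. Growth inhibition read as loss of luminescence; two-generation exposure targets delayed-death apicoplast inhibitors.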
Pf growth 48h – Primary qHTS for delayed death inhibitors of the malarial parasite plastid, 48 hour incubation; P. falciparum luciferase growth in erythrocytes, 48 h; Potency, µM (top dose mostly 28.7 µM), most hits filed as inhibitors; hit rate 5.9% among 310,000
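A one-generation exposure of luciferase-tagged malaria parasites in RPMI 1640/Albumax erythrocyte culture, 37 C and 5% CO2. Inhibition is inferred from decreased luminescence after adding detection reagent.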
Large screens that a line does not name were inactive. An excerpt weighted towards active compounds, which were near 21% of everything screened. Unless noted, calls follow the shape of the dose curve; as a rule, active = well fitted inhibition curve with a large enough effect; inconclusive = small, poorly fitted or top-dose-only effect, or another doubt; inactive = no such curve, though single readings can be large or run the other way.

Cc1nc(C(=O)N(C)C)nn1-c1cc(Cl)cc(Cl)c1	none
Cn1cc([N+](=O)[O-])c(C(=O)N2CCCCCC2)n1	none
C=CCc1ccc(OCCCCNC2CCCC2)c(OC)c1	none
CC(=O)N(C)c1ccc(OCC(O)CN(c2ccccc2C)S(=O)(=O)c2ccc(C)cc2)cc1 (stereo not given)	Pf growth 96h 2.9µM, Pf growth 48h 13µM
COc1cccc(CN2CCN(Cc3ccc(OC)c(OC)c3)CC2CCO)c1 (stereo not given)	Pf growth 96h 9.3µM
O=C(NCc1ccc(C(=O)O)cc1)OCc1ccccc1	Pf growth 96h inconclusive
N/C(Cc1ccc(Cl)cc1)=N\OC(=O)c1ccccc1	Cycloheximide cs 23.7, Pf growth 96h 10.4µM (no result: Pf growth 48h)
OCCC1CN(Cc2cnc(-c3ccc(Cl)cc3)nc2)CCN1C1CCCCC1 (stereo not given)	Cycloheximide cs 16, Shiga inhibitor 28, Pf growth 48h 10µM
CCOc1ccc2nc(N3C(=O)/C(=C/c4ccccc4)NC3=S)sc2c1	Cycloheximide cs 27, Shiga inhibitor 177, Pf growth 96h 4.7µM
Cc1cccc(Nc2nc3c(s2)CCCC3)c1	Cycloheximide cs 68, Shiga inhibitor 122, Pf growth 96h inconclusive
CNC(=S)NCCc1ccccc1	none
CN(C(=O)COc1ccc(Cl)cc1)c1nnc(C23CC4CC(CC(C4)C2)C3)s1	none
Cc1cc(C(=O)COC(=O)c2n[nH]c3ccccc23)c(C)n1CC1CCCO1 (stereo not given)	Cycloheximide cs 37.7
Cc1ccc(S(=O)(=O)N2CCC(C(=O)NNC(=O)C3CC3)CC2)cc1Cl	Pf growth 96h inconclusive, Pf growth 48h inconclusive (no result: NS1 inh)
Cc1occc1C(=O)NNC(=O)c1ccccc1[N+](=O)[O-]	none
Fc1ccc(OCc2nc(-c3cccs3)no2)cc1	Cycloheximide cs 40.5, Shiga inhibitor 110.1
CCCN1CC(=O)N2C(c3cccc(OC)c3OC)c3[nH]c4ccccc4c3C[C@H]2C1=O (stereo not given in full)	Pf growth 96h 4.15µM, Pf growth 48h 9.28µM
Cc1ccccc1Cn1ccc(NC(=O)c2onc(C)c2Cl)n1	Cycloheximide cs 29, Shiga inhibitor 76
CN(C)S(=O)(=O)c1ccc2c(c1)C(CC(=O)O)NC2=O (stereo not given)	none
CC1=C(C(=O)Nc2ccccc2Cl)C(c2ccc(N(C)C)cc2)NC(=O)N1 (stereo not given)	Pf growth 48h inconclusive
CCn1c(=O)c(C(=O)CN(C)CC(=O)Nc2ccccc2Br)c(N)n(Cc2ccccc2)c1=O	Pf growth 96h inconclusive, Pf growth 48h 10µM (no result: Cycloheximide cs, NS1 inh, Shiga inhibitor)
Cc1ccc(N=Nc2c(O)c(S(=O)(=O)O)cc3cc(S(=O)(=O)O)ccc23)c(C)c1	none (no result: Cycloheximide cs, SARS PLP yeast, Shiga inhibitor, Pf growth 96h, Pf growth 48h)
C=C1C(CCl)(CCl)C2(Cl)C(Cl)C(Cl)C1(Cl)C2(Cl)Cl (stereo not given)	Pf growth 96h 2.69µM, Pf growth 48h 1.9µM (no result: Cycloheximide cs, NS1 inh, SARS PLP yeast, Shiga inhibitor)
COc1ccc(OC)c(S(=O)(=O)NCC(c2cccs2)N2CCc3ccccc3C2)c1 (stereo not given)	Pf growth 96h inconclusive, Pf growth 48h 15µM (no result: Cycloheximide cs, NS1 inh, Shiga inhibitor)
Cc1cc2c(cc1C)NC(c1nc3ccccc3[nH]1)C1=C(CC(C)(C)CC1=O)N2 (stereo not given)	none
Cc1ccc(NC(=O)C2C(=O)N(CCO)C3(C)CC2c2ccccc2O3)cc1 (stereo not given)	Cycloheximide cs 22
Cc1cc2ccccc2c(=O)n1CC(=O)NCC(=O)N1CCCC1	Pf growth 96h 12µM
CCOC(=O)c1ccc(NC(=O)Nc2ccon2)cc1	Cycloheximide cs 31, Shiga inhibitor 66
Cc1occc(=O)c1OCc1ccc(Cl)cc1Cl	none
CCC(Cc1ccccc1)NC(=O)C1CCN(c2nn3c(=O)cc(C)nc3s2)CC1 (stereo not given)	Pf growth 96h 10.4µM
Cc1cccc(C)c1NC(=O)CNC(=O)c1ccc2nc[nH]c2c1	none (no result: Cycloheximide cs, NS1 inh, Shiga inhibitor)
COc1ccccc1OCCC(=O)Nc1nc(C)cs1	Cycloheximide cs 15
O=C(c1cc(-c2cccc(O)c2)on1)N1CCN(C(c2ccccc2)c2ccccc2)CC1	Pf growth 96h inconclusive, Pf growth 48h 1.9µM
CSCCC(NC(=O)c1ccc(C(C)(C)C)cc1)C(=O)O (stereo not given)	none
CC(C)CCN1CC(O)=C(c2nc3ccccc3[nH]2)C1=N	Cycloheximide cs 16.7 (no result: Pf growth 96h)
CCCN1CCC(NC(=O)CC2C(=O)NCCN2Cc2ccccc2C)CC1 (stereo not given)	Pf growth 96h 10µM
CC(C)(C)N1C(=O)c2ccc(C(=O)NCc3ccco3)cc2C1=O	Cycloheximide cs 16 (no result: Pf growth 96h)
CCCSc1nnc(NC(=O)c2sc3nc(-c4cccs4)ccc3c2N)s1	Cycloheximide cs 28, Pf growth 48h inconclusive
